Measured potencies and affinities stand elsewhere. Results filed as inconclusive are left out. Values without a mark were called inactive. Active and inactive are the calls of the source.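 How the source made its calls, unless noted: active means fitted half-maximal concentration for viability loss no higher than twice the top valid dose, in every repeat run; inconclusive means repeat runs disagree, flat partial loss, or poor curve fit; inactive means the rest.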

The nature of one assay: IOSE-T80 viability loss, PAX8-independent line – cell-based, cherry-pick, selectivity assay for PAX8 inhibitor project, dose response (AID 687032).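 Further: cells exposed to compound for 96 h before reading; 0% = neutral control wells and -100% = 2 µM mitoxantrone kill.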 The following applies: CellTiterGlo ATP luminescence, 96 h; series mostly up to 35 µM. A general note: Cellular ATP, detected with luciferase, serves as a proxy for viable cell number.
With `CC(=NNC(=S)N1CCN(C2CCCCCC2)CC1)c1ccccn1`, the compound was called inactive.

`Cc1[nH]c2ccccc2c(=O)c1C(=O)/C=C/c1ccccc1`: the call was inactive.

Take `CCOCCCNC(=O)c1ccc2c(c1)N=C(CC)c1cc(Br)ccc1S2`: the outcome was inactive.

`C[C@H]1CCCCO[C@H](CN(C)C(=O)Nc2ccc(C(F)(F)F)cc2)[C@@H](C)CN([C@@H](C)CO)C(=O)c2cc(NS(=O)(=O)c3ccc(Cl)cc3)ccc2O1`: the result was inactive.

Regarding `CN(C)CCNc1ccc(CO)c2sc3ccc(O)cc3c(=O)c12`, the result was inactive.

As for `COc1ccccc1-n1cc([C@@H]2C[C@H]3CN(c4ccccc4)C(=O)[C@]34CCCN24)cn1`, the outcome was inactive.

Take `N#CC1(NC(=O)Cn2ncc(Cl)c(Cl)c2=O)CCCCC1`: the compound was classed as inactive.

For `Cc1ccc(C(=O)c2cc([N+](=O)[O-])ccc2N2CCCCC2)cc1`, the outcome was inactive.

On to `CC(=O)N1CCc2c(sc(NC(=O)c3ccc([N+](=O)[O-])o3)c2C#N)C1`, for which the result was inactive.

For the compound `COc1cccc2c1C(=O)c1c(O)c3c(c(O)c1C2=O)CC(O)(C(C)=O)CC3OC1CC(N(C)C)C(O)C(C)O1` (stereo not given), the compound was called inactive.

Consider `C[C@H]1CCCCO[C@H](CN(C)C(=O)Nc2ccc(C(F)(F)F)cc2)[C@@H](C)CN([C@@H](C)CO)C(=O)c2cc(NC(=O)Nc3ccc(F)cc3)ccc2O1`, for which the compound was classed as inactive.

In the case of `COc1ccccc1NS(=O)(=O)c1cccc(C(=O)N/N=C/c2ccc([N+](=O)[O-])o2)c1`, the result was inactive.

In the case of `Cn1nnnc1Sc1ncnc2scc(-c3cccc(F)c3)c12`, the compound was classed as inactive.

On to `Cn1cc(C2=C(c3ccc(Cl)cc3Cl)C(=O)NC2=O)c2ccccc21`, for which the result was inactive.

Take `CC(=O)Nc1cc(-c2cccc(C(=O)NCCN(C)C)c2)cn2c(-c3cccc(C(F)(F)F)c3)cnc12`: the result was inactive.

Turning to `COc1ccc(OC)c(-c2nnc3n2N=C(c2ccc(OC)c(OC4CCOC4)c2)CS3)c1` (stereo not given), the call was inactive.

As for `Cc1cc(NC(=O)c2ccc([N+](=O)[O-])o2)ccc1NC(=O)c1ccco1`, the result was inactive.

For the compound `CCOC(=O)c1cnc2ccc(C(=O)OC)cc2c1Nc1ccc(C(=O)O)cc1`, the outcome was inactive.

As for `CC(C)C(=O)N1CCN(c2ccc(NC(=O)c3ccc([N+](=O)[O-])o3)cc2)CC1`, the call was inactive.

With `CS(=O)(=O)c1ncc(Cl)c(C(=O)Nc2ccc3ccccc3c2)n1`, the call was inactive.

On to `COc1cc(/C=C2\COC/C(=C\c3cc(OC)c(OC)c(OC)c3)C2=O)cc(OC)c1OC`, for which the compound was called inactive.

As for `Oc1ccc2ccccc2c1N=Nc1nccs1`, the call was inactive.

With `Cc1cccc(C)c1NS(=O)(=O)c1ccc(-c2cnc(C3CC3)o2)cc1`, the call was inactive.

Regarding `O=C(Nc1ccc([N+](=O)[O-])cc1)Nc1nc(-c2ccc(Cl)s2)cs1`, the result was inactive.

For the compound `CC(C)(C)OC(=O)NCCCC[C@H](NC(=O)c1[nH]cnc1C(=O)N[C@@H](Cc1ccccc1)C(=O)OC(C)(C)C)C(=O)OC(C)(C)C`, the call was inactive.

As to `O=C(NCCN1C(=O)S/C(=C\c2ccc(OC(F)F)cc2)C1=O)c1cnccn1`, the outcome was inactive.

Turning to `Oc1ccc(N=Nc2ccccc2C(F)(F)F)c2cccnc12`, the result was inactive.

As to `Cc1cccc(C2(c3cccc(C)c3)CC2C(=O)Nc2ccc([N+](=O)[O-])cc2O)c1` (stereo not given), the compound was classed as inactive.

With `CCN1CCN(Cc2ccc(NC(=O)c3cc(NC(=O)C(=O)c4c[nH]c5ccccc45)cc(OC)c3)cc2C(F)(F)F)CC1`, the compound was called inactive.

For the compound `CCOc1ccccc1C1C2=C(COC2=O)Nc2cc3c(cc21)OCO3` (stereo not given), the result was inactive.

`C=C1C(=O)[C@]23C[C@H]1CCC2[C@]1(C)CCC[C@@](C)(C(=O)O)C1C[C@@H]3O` (stereo not given in full): the call was inactive.

As for `Cc1ccc(S(=O)(=O)N(C)C[C@@H]2Oc3ccc(NC(=O)Nc4ccc(C(F)(F)F)cc4)cc3CC(=O)N([C@H](C)CO)C[C@@H]2C)cc1`, the outcome was inactive.

Turning to `COc1c(C=O)c2c(c(OC)c1OC)-c1ccc(OC)c(=O)cc1C(NC(C)=O)CC2` (stereo not given), the compound was classed as inactive.

As for `Cn1nnnc1Sc1ncnc2scc(-c3cccc4c3sc3ccccc34)c12`, the call was inactive.

With `CCC(=O)OCCNc1cc(Sc2nccn2C)c2nonc2c1[N+](=O)[O-]`, the compound was classed as inactive.

Consider `COc1cc(/C=N/NS(=O)(=O)c2ccc(C)cc2)ccc1OCc1ccc(C(=O)O)cc1`, for which the outcome was inactive.

Take `Cc1ccc(S(=O)(=O)Nc2ccc3c(c2)C(=O)N([C@H](C)CO)C[C@H](C)[C@@H](CN(C)Cc2ccc(C(F)(F)F)cc2)OCCCC[C@H](C)O3)cc1`: the compound was called inactive.

Turning to `CC(C)N1CCc2c(sc(NC(=O)c3ccc([N+](=O)[O-])o3)c2C(N)=O)C1`, the result was inactive.

Regarding `CS(=O)(=O)Nc1ccc2c(c1)[C@@H]1C[C@@H](CC(=O)NCc3ccc(Oc4ccccc4)cc3)O[C@@H](CO)[C@@H]1O2`, the call was inactive.

As for `CC(=NNC(=S)N1CCC1)c1ccccn1`, the compound was called inactive.

A short description of another assay: general cell-killing toxicity readout – plate reader, dry powder samples, cytotoxicity control for PAX8 inhibitor project, dose response (AID 743021; call rule not given here). The following applies: cell line, non-specific cytotoxicity counter-screen; series mostly up to 35 µM.
`CC(=NNC(=S)N1CCN(C2CCCCCC2)CC1)c1ccccn1`: the call was inactive.

As for `Cc1[nH]c2ccccc2c(=O)c1C(=O)/C=C/c1ccccc1`, the outcome was inactive.

With `CCOCCCNC(=O)c1ccc2c(c1)N=C(CC)c1cc(Br)ccc1S2`, the compound was classed as inactive.

Turning to `C[C@H]1CCCCO[C@H](CN(C)C(=O)Nc2ccc(C(F)(F)F)cc2)[C@@H](C)CN([C@@H](C)CO)C(=O)c2cc(NS(=O)(=O)c3ccc(Cl)cc3)ccc2O1`, the compound was called inactive.

Take `CN(C)CCNc1ccc(CO)c2sc3ccc(O)cc3c(=O)c12`: the compound was classed as inactive.

As for `COc1ccccc1-n1cc([C@@H]2C[C@H]3CN(c4ccccc4)C(=O)[C@]34CCCN24)cn1`, the compound was called inactive.

In the case of `N#CC1(NC(=O)Cn2ncc(Cl)c(Cl)c2=O)CCCCC1`, the outcome was inactive.

Turning to `Cc1ccc(C(=O)c2cc([N+](=O)[O-])ccc2N2CCCCC2)cc1`, the outcome was inactive.

`CC(=O)N1CCc2c(sc(NC(=O)c3ccc([N+](=O)[O-])o3)c2C#N)C1`: the call was inactive.

`COc1cccc2c1C(=O)c1c(O)c3c(c(O)c1C2=O)CC(O)(C(C)=O)CC3OC1CC(N(C)C)C(O)C(C)O1` (stereo not given): the call was inactive.

Take `C[C@H]1CCCCO[C@H](CN(C)C(=O)Nc2ccc(C(F)(F)F)cc2)[C@@H](C)CN([C@@H](C)CO)C(=O)c2cc(NC(=O)Nc3ccc(F)cc3)ccc2O1`: the call was inactive.

On to `COc1ccccc1NS(=O)(=O)c1cccc(C(=O)N/N=C/c2ccc([N+](=O)[O-])o2)c1`, for which the outcome was inactive.

Turning to `Cn1nnnc1Sc1ncnc2scc(-c3cccc(F)c3)c12`, the compound was classed as inactive.

Regarding `Cn1cc(C2=C(c3ccc(Cl)cc3Cl)C(=O)NC2=O)c2ccccc21`, the call was inactive.

Turning to `CC(=O)Nc1cc(-c2cccc(C(=O)NCCN(C)C)c2)cn2c(-c3cccc(C(F)(F)F)c3)cnc12`, the call was inactive.

For the compound `COc1ccc(OC)c(-c2nnc3n2N=C(c2ccc(OC)c(OC4CCOC4)c2)CS3)c1` (stereo not given), the compound was classed as inactive.

With `Cc1cc(NC(=O)c2ccc([N+](=O)[O-])o2)ccc1NC(=O)c1ccco1`, the compound was called inactive.

Turning to `CCOC(=O)c1cnc2ccc(C(=O)OC)cc2c1Nc1ccc(C(=O)O)cc1`, the compound was classed as inactive.

Regarding `CC(C)C(=O)N1CCN(c2ccc(NC(=O)c3ccc([N+](=O)[O-])o3)cc2)CC1`, the compound was called inactive.

For the compound `CS(=O)(=O)c1ncc(Cl)c(C(=O)Nc2ccc3ccccc3c2)n1`, the activity change, negative = cytotoxicity was 1.87% [at 8 µM].

On to `COc1cc(/C=C2\COC/C(=C\c3cc(OC)c(OC)c(OC)c3)C2=O)cc(OC)c1OC`, for which the result was inactive.

For `Oc1ccc2ccccc2c1N=Nc1nccs1`, the compound was classed as inactive.

For the compound `Cc1cccc(C)c1NS(=O)(=O)c1ccc(-c2cnc(C3CC3)o2)cc1`, the call was inactive.

For the compound `O=C(Nc1ccc([N+](=O)[O-])cc1)Nc1nc(-c2ccc(Cl)s2)cs1`, the compound was called inactive.

Turning to `CC(C)(C)OC(=O)NCCCC[C@H](NC(=O)c1[nH]cnc1C(=O)N[C@@H](Cc1ccccc1)C(=O)OC(C)(C)C)C(=O)OC(C)(C)C`, the call was inactive.

For the compound `O=C(NCCN1C(=O)S/C(=C\c2ccc(OC(F)F)cc2)C1=O)c1cnccn1`, the result was inactive.

For `Oc1ccc(N=Nc2ccccc2C(F)(F)F)c2cccnc12`, the call was inactive.

`Cc1cccc(C2(c3cccc(C)c3)CC2C(=O)Nc2ccc([N+](=O)[O-])cc2O)c1` (stereo not given): the call was inactive.

Regarding `CCN1CCN(Cc2ccc(NC(=O)c3cc(NC(=O)C(=O)c4c[nH]c5ccccc45)cc(OC)c3)cc2C(F)(F)F)CC1`, the outcome was inactive.

In the case of `CCOc1ccccc1C1C2=C(COC2=O)Nc2cc3c(cc21)OCO3` (stereo not given), the call was inactive.

Turning to `C=C1C(=O)[C@]23C[C@H]1CCC2[C@]1(C)CCC[C@@](C)(C(=O)O)C1C[C@@H]3O` (stereo not given in full), the result was inactive.

For `Cc1ccc(S(=O)(=O)N(C)C[C@@H]2Oc3ccc(NC(=O)Nc4ccc(C(F)(F)F)cc4)cc3CC(=O)N([C@H](C)CO)C[C@@H]2C)cc1`, the result was inactive.

As for `COc1c(C=O)c2c(c(OC)c1OC)-c1ccc(OC)c(=O)cc1C(NC(C)=O)CC2` (stereo not given), the compound was classed as inactive.

Turning to `Cn1nnnc1Sc1ncnc2scc(-c3cccc4c3sc3ccccc34)c12`, the outcome was inactive.

For `CCC(=O)OCCNc1cc(Sc2nccn2C)c2nonc2c1[N+](=O)[O-]`, the outcome was inactive.

Consider `COc1cc(/C=N/NS(=O)(=O)c2ccc(C)cc2)ccc1OCc1ccc(C(=O)O)cc1`, for which the outcome was inactive.

As to `Cc1ccc(S(=O)(=O)Nc2ccc3c(c2)C(=O)N([C@H](C)CO)C[C@H](C)[C@@H](CN(C)Cc2ccc(C(F)(F)F)cc2)OCCCC[C@H](C)O3)cc1`, the compound was classed as inactive.

As to `CC(C)N1CCc2c(sc(NC(=O)c3ccc([N+](=O)[O-])o3)c2C(N)=O)C1`, the compound was classed as inactive.

In the case of `CS(=O)(=O)Nc1ccc2c(c1)[C@@H]1C[C@@H](CC(=O)NCc3ccc(Oc4ccccc4)cc3)O[C@@H](CO)[C@@H]1O2`, the compound was classed as inactive.

With `CC(=NNC(=S)N1CCC1)c1ccccn1`, the compound was called inactive.

These data come from PubChem BioAssay.
